Rows were chosen to be rich in hits. Some 4.6% of all compounds tested hit in one or more screens of this group.
Vaccinia mCherry: inhibitors of vaccinia virus infection (mCherry reporter signal); 0.63% of 310,000 active; Potency, µM (highest dose often 36.5 µM), without a hit: at the highest dose activity change, negative = inhibition, most hits filed as inhibitors; Vaccinia virus mCherry reporter infection, fluorescence; calls by dose curve; tested in A549 cells; note: % is set by controls: 0 for no effect and ±100 for the full control effect; nearly all actives have a fitted effect of over 35% in size
HCV inh: HCV inhibition; Huh7.5.1 HCVcc-Cre infection, luciferase reporter, 44 h; Potency, µM (highest dose often 41.8 µM), for inactives: top-dose activity change, negative = inhibition, most hits filed as inhibitors; 3.4% of 340,000 active; note: % is set by controls: 0 for no effect and ±100 for the full control effect
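Reporter virus HCVcc-Cre (~0.5 moi) infects cells exposed to compound; seeding density 1,000 cells/well with 4 h settling beforehand. Luminescence, 15 sec read, taken 44 h post-infection following a 15 min RT substrate incubation.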
Vaccinia Venus: inhibitors of vaccinia virus (Venus reporter). Vaccinia virus Venus reporter expression, fluorescence. Potency, µM (top dose mostly 36.5 µM), for the others: top-dose activity change, negative = inhibition, hits mostly inhibitors. 0.46% of 330,000 active. AID 720580; calls by dose curve; tested in A549 cells; note: % is set by controls: 0 for no effect and ±100 for the full control effect; nearly all actives have a fitted effect of over 30% in size
MARV entry inh: inhibitors of Marburg virus binding or cell entry; 1.8% of 300,000 active; Marburg virus pseudotyped entry inhibition, cell reporter; Potency, µM (series often up to 37.8 µM), for inactives: at the highest dose activity change, negative = inhibition, most hits filed as inhibitors; calls by dose curve; tested in HEK293 cells; note: % is set by controls: 0 for no effect and ±100 for the full control effect
LASV entry inh: Lassa virus entry inhibition; 1.2% of 300,000 active; Potency, µM (top dose mostly 37.9 µM), for the others: at the top dose activity change, negative = inhibition, actives largely listed as inhibitors; AID 540256; Lassa virus pseudotype entry inhibition, cell reporter; calls by dose curve; tested in HEK293 cells; note: % is set by controls: 0 for no effect and ±100 for the full control effect; nearly all actives have a fitted effect of over 50% in size
HCV inh confirm: HCV inhibition, cherry-pick confirmation. shares compounds with HCV inh. HCVcc-Cre infectious virus cell assay, luciferase, inhibition. Potency, µM (highest dose often 41.8 µM), inactives show top-dose activity, negative = inhibition, usual class: inhibitors. 78% of 640 active; note: nearly all actives have a fitted effect of over 80% in size
HCV host tox: counter-screen for HCV inhibitors: host cell cytotoxicity; HCV host cell line cytotoxicity counterscreen; AID 720576; 22% of 640 active; shares compounds with HCV inh; Potency, µM (highest dose often 41.8 µM), for inactives: at the top dose activity change, negative = cytotoxicity, most hits filed as inhibitors;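 note: 44 h compound exposure; % is set by controls: 0 for no effect and ±100 for the full control effect; nearly all actives have a fitted effect of over 55% in size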
* marks the source's active call; other numbers are inactive results; i = inactive; ? = inconclusive; nt = no result given; [ ] = another dose, or the depositor's remark. Unless noted, calls come from the whole dose curve; as a rule, active = well fitted curve in the direction sought with a large enough effect; inconclusive = small, poorly fitted or top-dose-only effect, or another doubt; inactive = no such curve, though single readings can be large; an effect the other way counts as inactive or inconclusive. Potency is the fitted concentration of half-maximal effect.

SMILES	Vaccinia mCherry	HCV inh	Vaccinia Venus	MARV entry inh	LASV entry inh	HCV inh confirm	HCV host tox
CC(I)CCC(C)[n+]1cccc(I)c1 (configuration not stated)	-12%	nt	12%	nt	nt	nt	nt
COc1ccc(CCNC(=O)c2cc3c(=O)n4ccccc4nc3n(C3CCCCC3)c2=N)cc1	nt	7.9µM*	nt	nt	nt	14µM*	-10%
Cc1cccc(-c2nc(CN3CCCC(C(=O)NCc4ccc(Cl)cc4)C3)c(C)o2)c1 (configuration not stated)	-5%	nt	-9%	7%[46.1 µM]	-27%[46.1 µM]	nt	nt
c1ccc(CN2CCN(c3nc(-c4ccccn4)nc4ccccc34)CC2)cc1	-6%	9%	-8%	10%[46.1 µM]	13%	nt	nt
CCN(CC)S(=O)(=O)c1ccc2c(c1)C(=NO)c1cc(S(=O)(=O)N(CC)CC)ccc1-2	11µM*	4.5µM*	13µM*	?	?	7µM*	?
Cc1cccc2cc(CN(CC3CCCO3)C(=O)C3CC3)c(N(C)C)nc12 (configuration not stated)	-11%	nt	2%	nt	nt	nt	nt
COc1ccc2ccc3ccc(OC)c(OC(C)=O)c3c2c1	?	?	-19%	14%	5%[46.1 µM]	25µM*	-13%
CN1CCc2c(sc(NC(=O)c3ccc([N+](=O)[O-])o3)c2C(N)=O)C1	?	4µM*	2.2µM*	?	?	14µM*	?
COCCSc1ccccc1C(=O)N1CCN(c2ccccc2)CC1	nt	15%	nt	-20%	-27%	nt	nt
CCOc1ccc(CNC(=O)c2cc3cc(S(=O)(=O)N4CCCCC4)ccc3n2C)cc1	-27%	nt	-27%	nt	?	nt	nt
O=C(OCc1cc(=O)n2nc(C3CC3)sc2n1)c1cccc(NC(=O)c2ccccc2Cl)c1	-24%	nt	-22%	nt	?	nt	nt
Cc1ccc2nc(-c3ccc(Cl)c(NC(=O)COc4ccc([N+](=O)[O-])cc4)c3)oc2c1	-7%	nt	-6%	?	18%[46.1 µM]	nt	nt
C=C(c1ccc(O)cc1)c1ccc(O)cc1	nt	8.9µM*	-29%	6%	1µM*	14µM*	42%
CCc1nnc(NC(=O)c2ccc(OC)cc2OC)s1	-2%	8.9µM*	-8%	?	?	-19%	-32%
CCc1ccc(OCC(O)CN2CCC(CN3C(=O)c4cccc5cccc(c45)C3=O)CC2)cc1 (configuration not stated)	-13%	6.3µM*	-4%	?	?	7µM*	14µM*
CC(C)Cn1c(N)c(C(=O)CSc2ccccc2)c(=O)n(C)c1=O	?	?	-22%	?	1%	7.9µM*	?
COC(=O)C/C=C/C(C)C(OC)c1ccccc1Br (configuration not stated)	nt	nt	nt	-11%[14.2 µM]	nt	nt	nt
CCCCCCN1C=CC(=C2C(=O)c3ccccc3C2=O)C=C1	nt	3%	nt	nt	nt	nt	nt
CSc1nc(C(=O)N2CCc3c(cnc(C)c3CNC(=O)c3ccc4c(c3)OCO4)C2)cs1	-15%	nt	-3%	nt	nt	nt	nt
O=c1c2ccccc2nc2n1CCN2Cc1ccc(Cl)cc1	-15%	?	?	?	-18%	6.3µM*	?
CCN1CCN(c2cc(C)c3cc(NC(=O)c4cc(OC)cc(OC)c4)ccc3n2)CC1	-29%	2.2µM*	-26%	?	?	25µM*	22µM*
S=C(NCc1ccccc1)Nc1cccc2cnccc12	-17%	2µM*	-16%	?	nt	7µM*	10µM*
CCC1CN(CCC(=O)N2CCN(c3ncccn3)CC2)Cc2cc(OC)ccc2O1 (configuration not stated)	-15%	nt	0%	nt	nt	nt	nt
Cc1noc(C)c1COC(=O)c1ccc(F)c(S(=O)(=O)N2CCCCC2)c1	nt	?	nt	-27%	4%	28µM*	-36%
COC(=O)c1cc(-n2cccc2)ccc1N1CCOCC1	i	6%	-5%	-1%	25%	nt	nt

Bioassay records: PubChem BioAssay, National Center for Advancing Translational Sciences (NCATS)
